# PMC5540273 (PLoS ONE, 2017)
# How the values were obtained:
# Conditions in all cases: concentration: 1 μM, replicates: in singlicate; n = 1
# MAP3K15 = tested on: MAP3K15
# MAP3K1 = tested on: MAP3K1
# MAP3K2 = tested on: MAP3K2
# MAP3K3 = tested on: MAP3K3
# MAP3K4 = tested on: MAP3K4
# MAP4K2 = tested on: MAP4K2
# MAP4K3 = tested on: MAP4K3
# MAP4K4 = tested on: MAP4K4
# MAP4K5 = tested on: MAP4K5
# MAPKAPK2 = tested on: MAPKAPK2
# MAPKAPK5 = tested on: MAPKAPK5
# MARK1 = tested on: MARK1
# MARK2 = tested on: MARK2
# MARK3 = tested on: MARK3
# MARK4 = tested on: MARK4
# MAST1 = tested on: MAST1
# MEK1 = tested on: T1, MEK1
# T1 construct: gene MAP2K1
# MEK2 = tested on: T2, MEK2
# T2 construct: gene MAP2K2
# MEK3 = tested on: T3, MEK3
# T3 construct: gene MAP2K3
# MEK4 = tested on: T4, MEK4
# T4 construct: gene MAP2K4
# 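Note: KINOMEscan kinase panel screen.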
Compound,%Inh (MAP3K15) [%],%Inh (MAP3K1) [%],%Inh (MAP3K2) [%],%Inh (MAP3K3) [%],%Inh (MAP3K4) [%],%Inh (MAP4K2) [%],%Inh (MAP4K3) [%],%Inh (MAP4K4) [%],%Inh (MAP4K5) [%],%Inh (MAPKAPK2) [%],%Inh (MAPKAPK5) [%],%Inh (MARK1) [%],%Inh (MARK2) [%],%Inh (MARK3) [%],%Inh (MARK4) [%],%Inh (MAST1) [%],%Inh (MEK1) [%],%Inh (MEK2) [%],%Inh (MEK3) [%],%Inh (MEK4) [%]
CCCCc1nn2ncccc2c1-c1ccnc(Nc2ccc(N3CCN(C)CC3)cc2)n1 [GW684941],9,16,37,49,40,0,12,0,21,0,0,0,0,32,0,31,0,0,0,32
COc1ccc(Nc2nccc(NCCNC(=O)c3cc4ccccc4s3)n2)cc1 [GSK1379896],0,15,0,0,24,0,0,1,8,2,0,0,0,4,0,0,0,0,0,16
CC(C)c1nc(-c2cccc(NS(=O)(=O)c3c(F)cccc3F)c2F)c(-c2ccnc(Nc3ccc(N4CCOCC4)nc3)n2)s1 [GSK2008607],0,15,97.7,80,91.7,0,88,40,88,0,0,0,24,0,80,0,0,64,57,100
COc1cccc(C2=C(Nc3ccc(Cl)c(C(=O)O)c3)C(=O)NC2=O)c1 [SB-390769],24,13,100,0,29,100,0,100,100,26,0,0,0,0,13,0,0,0,0,97.4
Cl.c1ccc(-c2ccc3c(Nc4ccc5[nH]ncc5c4)ccnc3c2)nc1 [GW440137],4,22,0,0,4,0,0,0,0,1,0,0,0,0,15,0,0,5,0,0
O=C(Nc1n[nH]c2nc(-c3ccc(O)cc3)ccc12)C1CC1 [SB-710363],32,10,13,30,0,41,0,53,0,0,4,0,38,0,0,36,0,8,36,10
Cl.Cl.NCC(C(=O)Nc1cc(Br)c(-c2ccnc3[nH]ccc23)s1)c1ccccc1 (stereo not shown) [GSK1269851],0,17,13,0,63,13,0,20,0,0,0,0,55,0,0,13,1,0,50,11
FC(F)(F)c1ccc(/C=C/c2cncnc2Nc2ccc3[nH]c(Cc4ccccc4)nc3c2)cc1 [GW709199],0,0,0,1,15,0,0,0,0,3,0,0,0,28,8,5,0,25,0,0
